Screening data deposited in PubChem by several laboratories.
EphB4 ephrin blk = EphB4-ephrin-B2 interaction antagonism; hit rate 0.15% among 97,000; inhibition, % at 7 µM; EphB4 LBD / TNYL-RAW-Alexa532 peptide, fluorescence polarization; P54760;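 active means inhibition above the screen-wide mean inhibition plus 3 SD, cut at about 15% in these data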
CYP2C9 act = activators of human CYP2C9. activation factor at 5 µM. AID 1024. hit rate 1.4% among 96,000. recombinant CYP2C9, luciferin-H conversion, luminescence; hits give high values; factor 1 = untreated enzyme, 0 = blocked. P11712;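 active means activation factor of 2 or more for CYP2C9 at a 5 µM dose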
Target sequence (P11712 whole entry, looked up): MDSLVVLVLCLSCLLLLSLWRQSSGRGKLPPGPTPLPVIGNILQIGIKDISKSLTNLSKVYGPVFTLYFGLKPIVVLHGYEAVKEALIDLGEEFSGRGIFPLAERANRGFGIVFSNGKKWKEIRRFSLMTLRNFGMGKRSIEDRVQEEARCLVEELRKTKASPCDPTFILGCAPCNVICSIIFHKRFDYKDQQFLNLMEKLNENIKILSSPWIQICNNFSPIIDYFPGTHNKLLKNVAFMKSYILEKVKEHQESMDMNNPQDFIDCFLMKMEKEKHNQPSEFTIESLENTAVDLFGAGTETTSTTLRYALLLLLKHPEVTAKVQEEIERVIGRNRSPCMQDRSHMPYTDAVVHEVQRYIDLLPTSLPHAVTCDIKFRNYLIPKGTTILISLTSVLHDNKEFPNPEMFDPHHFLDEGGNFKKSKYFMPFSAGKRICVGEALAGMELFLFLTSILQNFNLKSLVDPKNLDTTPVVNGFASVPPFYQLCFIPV
CYP2C9 inh = inhibitors of human CYP2C9; AID 777; hit rate 20% among 96,000; CYP2C9 Supersomes, luciferin-H conversion, luminescence; P11712; inhibition, % at 5 µM;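 active means blocking of liver enzyme CYP2C9 beyond about 50% at 5 µM, limit read from the data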
CYP2C19 inh = human CYP2C19 inhibition; CYP2C19 Supersomes, luciferin-H EGE luminescence, 30 min; P33261; inhibition, % at 5 µM; hit rate 21% among 96,000;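 active means CYP2C19 inhibition above a set limit at 5 µM in the primary screen, cut at about 50% in these data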
CYP2C19 act = increases human CYP2C19 enzyme activity; activation factor at 5 µM; 96,000 tested, under 10 active; recombinant CYP2C19, luciferin-H EGE luminescence; hits give high values; 0 = fully inhibited enzyme, 1 = untreated enzyme; P33261;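 active means activation factor of at least 2 at 5 µM in the primary screen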
Numbers stand for hits; i = inactive; nt = not tested or not shown. In the library only some 27% were active in any assay of this set; here they are far more common.

SMILES	EphB4 ephrin blk	CYP2C9 act	CYP2C9 inh	CYP2C19 inh	CYP2C19 act
CS(=O)(=O)N(CC(=O)NCc1ccncc1)Cc1ccc(Cl)cc1	i	i	93.7	99.1	i
Cn1c(SCc2ccc(Br)cc2)nnc1-c1ccncc1	i	i	74.8	94.2	i
O=C(c1ccc(Cn2c(=O)[nH]c3ccccc3c2=O)cc1)N1CCN(c2ccccc2)CC1	i	i	i	i	i
O=C(N/N=C/c1ccccc1Cl)c1cccc(F)c1	i	i	i	i	i
Cc1ccccc1Nc1nc(N)nc(CN(C)c2ccccc2)n1	nt	i	i	i	i
O=[N+]([O-])c1cc(/C=N/O)ccc1Sc1ccccc1	i	i	67	i	i
COC(=O)CN(c1ccc2c(c1)OCO2)S(C)(=O)=O	i	i	i	i	i
CC(C)(C)c1cnnn1-c1ccc(-c2csc(N)n2)cc1	i	i	i	i	i
CCOC(=O)c1sc(N)nc1C(C)(C)C	i	i	i	58	i
Cc1ccc(C)c(NC(=O)CSc2nnc(CSc3nc(C)cc(C)n3)n2Cc2ccco2)c1	nt	i	51	i	i
CC1=C(C(=O)Nc2ccc(F)cc2)C(c2ccc(C)o2)C2=C(CC(C)(C)CC2=O)N1 (stereo not given)	i	i	i	i	i
CCC(C)Oc1nc(C)cc(C)c1S(=O)(=O)c1ccccc1C (stereo not given)	i	i	i	i	i
CCCOc1ccc(N2C(=O)CC(N(CCc3ccc(OC)cc3)C(=O)c3cccc(F)c3)C2=O)cc1 (stereo not given)	i	i	58.5	61.8	i
CC(C)C(=O)Nc1ccc(NC(=O)c2cc3ccccc3o2)cc1	i	i	i	i	i
O=C(c1cccnc1)N1CCN(C(=O)c2cccs2)CC1	i	i	i	i	i
CCc1ccccc1N(CC(=O)NCc1ccco1)C(=O)c1snc(C(N)=O)c1N	i	i	69	95	i
CCCCOc1ccc(C(=O)Nc2ccncc2)cc1	i	i	99	99	i
COc1ccc(CN2CCN(C(=O)CC(C)C)CC2)c2ccccc12	i	i	i	52.5	i
Cc1ccnc(NS(=O)(=O)c2ccc(N=CC3=C(O)CC(C)(C)CC3=O)cc2)n1	i	i	i	i	i
COc1cc(NC(=O)c2cccs2)ccc1NC(=O)c1ccco1	i	i	73.9	i	i
O=c1[nH]c2c(s1)C(c1ccccc1)C1C3CCC(C3)C1S2 (stereo not given)	i	i	i	i	i
O=C(Cc1sc(-c2ccccc2Cl)nc1-c1ccccc1)Nc1ccccc1	i	i	i	i	i
COc1cccc(-c2ccc(-c3noc(-c4ccccc4F)n3)c(OC)n2)c1	i	i	61	i	i
CCn1c(SCC(=O)N2CCN(c3ccccc3)CC2)nnc1-c1ccoc1C	i	i	i	i	i
O=C(O)c1cc(S(=O)(=O)Nc2ccccc2C(=O)O)ccc1O	i	i	i	i	i
SMILES	EphB4 ephrin blk	CYP2C9 act	CYP2C9 inh	CYP2C19 inh	CYP2C19 act
O=C(CCSc1nc(-c2ccco2)cc(C(F)(F)F)n1)NCC1CCCO1 (stereo not given)	i	i	i	66.7	i
Cc1ccc2c(n1)CC(C)(C)C/C2=N\O	i	nt	nt	nt	nt
O=C(c1ccc(Cl)cc1)c1cnc(-c2ccc(Cl)cc2)s1	i	i	i	64	i
COCCn1nnnc1C(c1ccccc1)N1CCN(Cc2ccc3c(c2)OCO3)CC1 (stereo not given)	nt	i	i	i	i
CCc1cc(-c2n[nH]c(C)c2Oc2ccc(C(C)C)cc2)c(O)cc1O	i	i	82.7	67.0	i
CC1CCN(S(=O)(=O)c2ccc(NC(=O)Cc3ccccc3)cc2)CC1	i	i	92.3	78.0	i
COc1cc2c(cc1OC)C(c1cc3cc(OC)c(OC)cc3[nH]c1=O)N(C(=O)C1CC1)CC2 (stereo not given)	i	i	61	i	i
COc1cc2c(cc1OC)C(C(=O)N1CCOCC1)C(c1cccs1)N(C)C2=O (stereo not given)	i	i	i	i	i
COc1ccc(-c2cc(CCCC(=O)NCCc3ccc(OC)cc3OC)no2)cc1	i	nt	nt	nt	nt
CCCS(=O)(=O)N1CCC(C(=O)c2cccc(C(F)(F)F)c2)CC1	i	i	i	i	i
